The values that follow come from PubChem BioAssay.

Calls of active or inactive are those of the source.

For experiment [1], the target named is Albumin (Bos taurus) (UniProt P02769). The experiment is described as follows: bovine serum albumin binders on microarray, profiling panel, artefact control for SMM control protein annotation, biochemical, small-molecule microarray, Alexa647 label, 635/667 nm fluorescence (AID 1118).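 Note: score merges 667 nm emission intensity and signal-to-noise per printed compound spot.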 The note with it: BSA-A647 binding, fluorescence 635 nm, higher = more signal.

Experiment [2] is described as follows: small-molecule microarray binders of probe aXIP, primary screen, biochemical, NeuroSMM set, 635/667 nm fluorescence (AID 1119).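 Note: probe is the protein aXip251-270 applied at 1 µg/mL to compound-printed slides; binding of probe to printed compounds measured as 667 nm fluorescence plus signal to noise.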 The note with it: higher = more signal, called active from +8 up or from −8 down.
Experiment [3] in a line: small-molecule binders of probe aNOTCH3, primary screen, biochemical, small-molecule microarray, 635/667 nm fluorescence (AID 1120).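 Note: probe is a biotin-tagged antibody raised against NOTCH3 rather than NOTCH3 protein; score merges spot fluorescence near 667 nm with spot signal to noise.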 The settings on record: higher = more signal.
Experiment [4] is described as follows: small-molecule binders of probe aNOTCH2, primary screen, biochemical, small-molecule microarray, 635/667 nm fluorescence (AID 1121).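 Note: score merges feature fluorescence read at 667 nm with its signal to noise.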 The settings on record: higher = more signal.
The target of experiment [5] is Carbonic anhydrase 2 (Homo sapiens) (UniProt P00918). Nature of the experiment: CAII small-molecule binders, profiling panel, biochemical, small-molecule microarray, Alexa647-labelled CAII (AID 1122). The note with it: CAII-A647 binding fluorescence, higher = more signal.
Experiment [6] is described as follows: COS7 lysate on small-molecule microarray, probe aHis, 635 nm (AID 1123).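 Note: z-score combines 667nm fluorescence intensity with signal-to-noise per printed compound spot.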 The settings on record: COS7 cell lysate, fluorescence, higher = more signal.
Experiment [7] can be described thus: compound binding in COS7 lysate, probe aLAP1, primary screen, cell lysate, small-molecule microarray (AID 1124).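 Note: lysate comes from COS7 cells expressing LAP1 and is applied at 0.3 µg/mL; score merges spot fluorescence near 667 nm with signal-to-noise over triplicate slides.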 The note with it: probe aLAP1, fluorescence, higher = more signal.
Experiment [8] has as its system Sam68 (KHDRBS1). The experiment is described as follows: Sam68 small-molecule binders, primary screen, biochemical, small-molecule microarray, 635 nm fluorescence (AID 1125).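 Note: score merges 667 nm channel intensity with signal to noise over triplicate slides.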 The settings on record: small-molecule microarray binding, higher = more signal.
Experiment [9] concerns Chordin-like protein 2 (CHRDL2). The experiment is described as follows: CHRDL2 small-molecule binders, primary screen, biochemical, small-molecule microarray, 635 nm fluorescence (AID 1126).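 Note: printed compound slides probed with Chrdl2 protein at 4 µg/mL for 1 h at 4 C; score merges 667 nm emission intensity with signal to noise over three replicate slides.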 The settings on record: small-molecule microarray binding, fluorescence 635 nm; higher = more signal.
Experiment [10] concerns the target Concanavalin-A (Canavalia ensiformis) (UniProt P02866). The experiment is described as follows: ConA small-molecule binders, primary screen, artefact control for SMM control protein annotation, biochemical, small-molecule microarray, Alexa647 label, 635 nm (AID 1127).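 Note: z combines 667 nm emission intensity with signal-to-noise across three replicate slides.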 The settings on record: ConA-A647 binding fluorescence, higher = more signal.
A short description of experiment [11]: anti-His antibody binders, primary screen, artefact control for SMM control protein annotation, biochemical, small-molecule microarray, 635 nm fluorescence (AID 1128).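 Note: score merges feature fluorescence with signal-to-noise for each printed compound spot.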 The settings on record: anti-His Alexa647 antibody binding, higher = more signal.
Experiment [12] has as its system Human papillomavirus type 1a E7 protein (residues 1-88). Nature of the experiment: HPV1a E7 small-molecule binders, primary screen, biochemical, small-molecule microarray, residues 1-88, 635 nm (AID 1129). The settings on record: small-molecule microarray binding, fluorescence 635 nm; higher = more signal.
Experiment [13] deals with Focal adhesion kinase 1 (Homo sapiens) (UniProt Q05397). Nature of the experiment: small-molecule microarray binders of FAK, primary screen, biochemical, 635/667 nm fluorescence, BSA, DTT (AID 1130).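 Note: composite of spot emission at 667 nm and signal to noise over triplicate slides.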 The settings on record: PTK2 binding, 635 nm fluorescence, higher = more signal.
The test system of experiment [14] is Fibrinogen (Alexa647-labelled). Nature of the experiment: fibrinogen binders on compound microarrays, profiling panel, artefact control for SMM control-protein annotation, biochemical, small-molecule microarray, 635/667 nm fluorescence (AID 1131).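 Note: z-score merges 667 nm fluorescence with per-spot signal-to-noise over triplicate slides.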 The note with it: fibrinogen-A647 binding fluorescence, higher = more signal.
The target in experiment [15] is Follistatin (Homo sapiens) (UniProt P19883). Nature of the experiment: follistatin binders on small-molecule microarrays, primary screen, biochemical, small-molecule microarray, 635/667 nm fluorescence (AID 1132). The settings on record: FST binding, 635 nm fluorescence, higher = more signal.
For experiment [16], the target named is Fibroblast growth factor 2 (Homo sapiens) (UniProt P09038). Nature of the experiment: FGF2 binders on small-molecule microarrays, primary screen, biochemical, small-molecule microarray, 635/667 nm fluorescence (AID 1133). The note with it: small-molecule microarray binding, FGF2, fluorescence 635/667; higher = more signal.
The nature of experiment [17]: mitochondrial membrane potential change in A549 cells, profiling panel, cell-based, JC-1 fluorescence, basal, 24 h, 100 nL (AID 1138).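 Note: A549 lung adenocarcinoma cells under basal conditions with no added stimulus; test concentration not given here.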 The note with it: higher = more signal.
For experiment [18], the system named is Lefty1. The experiment is described as follows: Lefty1 binders on small-molecule microarrays, primary screen, biochemical, small-molecule microarray, 635/667 nm fluorescence (AID 1139). The note with it: small-molecule microarray binding, fluorescence 635/667; higher = more signal.
For experiment [19], the system named is wheat germ agglutinin (Triticum aestivum), Alexa647-labelled. Nature of the experiment: wheat germ agglutinin binders on compound microarrays, profiling panel, artefact control for SMM control-protein annotation, biochemical, small-molecule microarray, 635/667 nm fluorescence (AID 1140).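 Note: score merges 667 nm feature emission with signal to noise over triplicate slides.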 The settings on record: WGA-A647 binding, 635 nm fluorescence, higher = more signal.

For experiment [20], the target named is Luciferin 4-monooxygenase (Photinus pyralis) (UniProt P08659). The experiment is described as follows: firefly luciferase enzyme inhibitors, primary screen, biochemical, luminescence, purified enzyme, 2006 set (AID 1141).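 Note: cell-free assay with purified firefly luciferase at 100 ng per well in PBS; test concentration not given here.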 The note with it: SteadyGlo luminescence, 30 min, higher = more signal, called active from +8 up or from −8 down.
Luciferin 4-monooxygenase (Photinus pyralis), sequence (P08659 whole entry, looked up): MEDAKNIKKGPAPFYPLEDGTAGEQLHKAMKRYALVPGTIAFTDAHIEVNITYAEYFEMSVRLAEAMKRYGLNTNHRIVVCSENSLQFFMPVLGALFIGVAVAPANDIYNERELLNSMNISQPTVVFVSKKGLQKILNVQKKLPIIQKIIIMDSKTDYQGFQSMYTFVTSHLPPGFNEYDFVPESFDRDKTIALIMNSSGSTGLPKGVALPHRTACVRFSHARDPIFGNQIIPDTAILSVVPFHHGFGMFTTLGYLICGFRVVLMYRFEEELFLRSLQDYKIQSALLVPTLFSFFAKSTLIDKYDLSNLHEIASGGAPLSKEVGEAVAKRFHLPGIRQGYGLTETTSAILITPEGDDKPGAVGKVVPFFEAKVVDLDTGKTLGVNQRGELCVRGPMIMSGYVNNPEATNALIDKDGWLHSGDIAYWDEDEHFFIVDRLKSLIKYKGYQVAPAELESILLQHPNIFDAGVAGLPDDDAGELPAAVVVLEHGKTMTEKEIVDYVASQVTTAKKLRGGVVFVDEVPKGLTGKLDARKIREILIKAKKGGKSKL

Concanavalin-A (Canavalia ensiformis), sequence (P02866 whole entry, looked up): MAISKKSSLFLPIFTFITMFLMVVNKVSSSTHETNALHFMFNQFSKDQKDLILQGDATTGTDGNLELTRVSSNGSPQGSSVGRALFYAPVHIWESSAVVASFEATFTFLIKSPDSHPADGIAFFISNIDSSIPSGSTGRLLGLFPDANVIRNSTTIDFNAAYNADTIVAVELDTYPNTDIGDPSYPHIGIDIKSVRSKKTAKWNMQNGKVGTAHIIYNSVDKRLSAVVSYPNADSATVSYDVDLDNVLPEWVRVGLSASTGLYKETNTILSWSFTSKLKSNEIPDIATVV
Fibroblast growth factor 2 (Homo sapiens), sequence (P09038 whole entry, looked up): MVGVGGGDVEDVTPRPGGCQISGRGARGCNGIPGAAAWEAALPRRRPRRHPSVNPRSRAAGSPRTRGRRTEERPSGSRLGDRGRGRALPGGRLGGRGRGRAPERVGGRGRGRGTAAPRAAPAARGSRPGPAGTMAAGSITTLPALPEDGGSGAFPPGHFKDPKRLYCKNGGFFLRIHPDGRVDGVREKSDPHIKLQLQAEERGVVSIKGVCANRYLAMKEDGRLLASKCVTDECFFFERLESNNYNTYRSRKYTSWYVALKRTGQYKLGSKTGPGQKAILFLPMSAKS
Focal adhesion kinase 1 (Homo sapiens), sequence (Q05397 whole entry, looked up): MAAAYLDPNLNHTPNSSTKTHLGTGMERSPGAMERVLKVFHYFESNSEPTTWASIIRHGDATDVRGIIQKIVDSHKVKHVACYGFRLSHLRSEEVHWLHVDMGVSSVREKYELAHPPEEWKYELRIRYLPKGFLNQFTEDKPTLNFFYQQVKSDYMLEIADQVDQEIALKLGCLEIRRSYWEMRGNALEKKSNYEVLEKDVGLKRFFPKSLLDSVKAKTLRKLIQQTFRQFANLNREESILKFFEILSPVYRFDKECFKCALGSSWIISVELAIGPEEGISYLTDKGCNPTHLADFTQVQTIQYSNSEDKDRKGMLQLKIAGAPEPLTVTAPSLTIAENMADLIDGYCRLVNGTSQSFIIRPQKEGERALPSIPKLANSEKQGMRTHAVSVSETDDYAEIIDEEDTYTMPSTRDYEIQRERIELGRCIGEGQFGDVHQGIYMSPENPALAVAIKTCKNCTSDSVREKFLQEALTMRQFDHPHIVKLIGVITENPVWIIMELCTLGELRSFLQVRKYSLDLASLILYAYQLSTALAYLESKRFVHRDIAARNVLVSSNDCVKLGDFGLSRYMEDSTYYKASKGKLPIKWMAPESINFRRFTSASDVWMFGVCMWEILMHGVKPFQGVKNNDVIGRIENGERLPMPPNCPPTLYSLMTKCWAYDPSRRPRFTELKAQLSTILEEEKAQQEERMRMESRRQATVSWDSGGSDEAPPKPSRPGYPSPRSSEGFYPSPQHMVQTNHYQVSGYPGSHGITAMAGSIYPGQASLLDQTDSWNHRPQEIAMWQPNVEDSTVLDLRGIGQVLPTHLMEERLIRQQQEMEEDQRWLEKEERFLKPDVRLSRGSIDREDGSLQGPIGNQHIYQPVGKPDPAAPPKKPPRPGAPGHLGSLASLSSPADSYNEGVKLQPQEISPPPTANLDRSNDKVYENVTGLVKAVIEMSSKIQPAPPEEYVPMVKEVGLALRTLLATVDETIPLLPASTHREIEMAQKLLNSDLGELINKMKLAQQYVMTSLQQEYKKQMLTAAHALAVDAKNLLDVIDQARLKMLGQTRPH
Albumin (Bos taurus), sequence (P02769 whole entry, looked up): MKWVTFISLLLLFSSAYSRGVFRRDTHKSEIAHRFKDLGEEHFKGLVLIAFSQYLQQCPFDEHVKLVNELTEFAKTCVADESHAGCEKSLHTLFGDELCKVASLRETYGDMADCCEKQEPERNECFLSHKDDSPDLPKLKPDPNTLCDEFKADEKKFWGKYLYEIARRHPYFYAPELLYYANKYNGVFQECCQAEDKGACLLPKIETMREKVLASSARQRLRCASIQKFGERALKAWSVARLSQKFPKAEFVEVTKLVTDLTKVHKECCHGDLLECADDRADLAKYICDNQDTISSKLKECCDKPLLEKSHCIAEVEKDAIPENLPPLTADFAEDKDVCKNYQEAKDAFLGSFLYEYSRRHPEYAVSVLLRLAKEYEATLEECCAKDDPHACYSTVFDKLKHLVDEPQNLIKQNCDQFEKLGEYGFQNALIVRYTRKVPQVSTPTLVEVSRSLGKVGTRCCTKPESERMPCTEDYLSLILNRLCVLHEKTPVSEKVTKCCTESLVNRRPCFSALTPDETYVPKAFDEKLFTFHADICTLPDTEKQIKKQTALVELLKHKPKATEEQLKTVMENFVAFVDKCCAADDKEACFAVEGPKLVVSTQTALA
Follistatin (Homo sapiens), sequence (P19883 whole entry, looked up): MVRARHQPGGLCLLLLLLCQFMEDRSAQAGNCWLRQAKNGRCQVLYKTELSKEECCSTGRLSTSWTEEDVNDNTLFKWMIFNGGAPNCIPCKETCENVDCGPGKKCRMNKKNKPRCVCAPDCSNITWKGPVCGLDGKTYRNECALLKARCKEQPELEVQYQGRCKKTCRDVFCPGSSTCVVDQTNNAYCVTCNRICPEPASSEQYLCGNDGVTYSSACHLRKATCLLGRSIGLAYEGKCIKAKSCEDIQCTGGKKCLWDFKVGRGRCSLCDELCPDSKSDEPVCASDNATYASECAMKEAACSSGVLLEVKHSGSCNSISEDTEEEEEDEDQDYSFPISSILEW

In the case of `OCC1C=C(/C=C/c2ccccc2)CN1Cc1ccccc1Br` (stereo not given), the composite z-score in [1] was 0.718; in [3] it was 0.0694; in experiment [4], -0.0877; in experiment [5], 0.287; in [6], 0.672; in experiment [7] it was -0.0831. Also, the composite z-score in [8] is 1.01; in experiment [9] it was 0.402; in experiment [10], 0.94; in experiment [11] it was 1.5; in [12], 0.278; in experiment [13] it was -0.18. For the same molecule, the composite z-score in [14] worked out at 0.891; in experiment [15], 1.29; in [16], 1.39; in experiment [18], 1.51; in experiment [19], 0.94. Besides, the composite Z-score in experiment [2] was 0.466 (inactive). The z-score in experiment [17] is 0.426; in experiment [20], -1.05 (inactive).

With `CCCCCCCCCCC(O)C1C=CC2C(=O)NC(=O)C2N1Nc1ccc(Cl)cc1Cl` (stereo not given), the composite z-score in experiment [1] is 0.145; in experiment [3], -0.0288; in [4], -0.077; in experiment [5], 0.442; in experiment [6], 1.66; in experiment [7] it was 0.192. Moreover, the composite z-score is -0.0789 in [8]; 0.0425 in experiment [9]; 0.248 in experiment [10]; 0.997 in experiment [11]; 0.186 in [12]; 0.459 in experiment [13]. For the same molecule, the composite z-score was 0.331 in [14]; -0.184 in experiment [15]; -0.942 in experiment [16]; -1.14 in [18]; 0.117 in [19]. In experiment [2], the composite Z-score is -0.383 (inactive). The figures for the z-score in [17] and in [20] were -0.863 and -0.836 (inactive), respectively.

Regarding `NC(=O)[C@@H]1[C@H]2C(=O)O[C@H](c3ccccc3)[C@H](c3ccccc3)N2[C@H](c2ccc(OCCO)cc2)[C@@]12C(=O)Nc1ccc(C#CC3=CCCCC3)cc12`, the composite z-score was 0.768 in experiment [1]; -0.0665 in [3]; 0.0086 in experiment [4]; 0.647 in [5]; 0.558 in experiment [6]; 0.0971 in [7]. Further, the composite z-score in experiment [8] worked out at 1.32; in experiment [9] it was 0.463; in [10], 1.09; in experiment [11], 0.823; in [12], 1.21; in experiment [13] it was 1.33. The composite z-score is 1.01 in experiment [14]; 1.22 in experiment [15]; 0.413 in experiment [16]; 0.741 in [18]; 0.632 in experiment [19]. For the same molecule, the composite Z-score in experiment [2] was 2.02 (inactive). The results for the z-score in experiment [17] and in [20] were -1.87 and -2.48 (inactive), respectively.

As to `C=C(C)[C@@H]1CC=C(C(O)C2C=CC3C(=O)NC(=O)C3N2Nc2ccc(Cl)cc2Cl)CC1` (stereo not given in full), the composite z-score in [1] was determined as 1; in experiment [3], 0.0221; in experiment [4], 0.0032; in experiment [5], 0.708; in [6] it was 2; in [7], 0.708. The composite z-score was determined as 1.31 in experiment [8]; 0.41 in experiment [9]; 1.11 in experiment [10]; 1.83 in experiment [11]; 1.2 in experiment [12]; 1.33 in [13]. In addition, the composite z-score in experiment [14] was 1; in [15], 1.14; in experiment [16] it was -0.853; in experiment [18], -0.336; in experiment [19], 1.34. The composite Z-score in experiment [2] was 0.114 (inactive). Further, the z-score is -1.25 in experiment [17] and 0.022 (inactive) in experiment [20].

For `C=CCNC(=O)[C@@H]1[C@H]2C(=O)O[C@H](c3ccccc3)[C@H](c3ccccc3)N2[C@H](c2ccc(OCCO)cc2)[C@@]12C(=O)N(C(=O)OCCOC)c1ccc(C#CCC(C(=O)OC)C(=O)OC)cc12`, the composite z-score in experiment [1] stood at 0.371; in experiment [3] it was 0.199; in experiment [4] it was 0.0278; in [5] it was 0.637; in [6] it was 1.37; in experiment [7] it was 1.05. In addition, the composite z-score in experiment [8] amounted to 1.31; in experiment [9], 0.665; in experiment [10], 1.09; in [11], 1.67; in experiment [12], 1.16; in experiment [13], 1.31. The composite z-score in experiment [14] stood at 0.603; in experiment [15], 1.24; in [16], 1.48; in experiment [18], 0.991; in [19], 1.05. Moreover, the composite Z-score in experiment [2] is 0.0558 (inactive). Further, the z-score in experiment [17] is -1.18; in [20], -0.262 (inactive).

In the case of `[N-]=[N+]=NCc1ccccc1[C@H]1OC(c2ccc(OCCCO)cc2)=N[C@@]1(Cc1ccccc1)C(=O)N1CCCCC1`, the composite z-score in [1] was 0.515; in [3], 0.234; in experiment [4], -0.133; in experiment [5], 0.591; in [6] it was 2.32; in [7], 0.284. For the same molecule, the composite z-score in experiment [8] is 1.29; in experiment [9], -0.237; in experiment [10], 1.08; in experiment [11] it was 0.777; in experiment [12], 1.23; in experiment [13], 0.795. Besides, the composite z-score was found to be 1 in experiment [14]; 1.45 in experiment [15]; 1.52 in experiment [16]; 0.944 in [18]; 0.834 in experiment [19]. The composite Z-score in experiment [2] is -0.34 (inactive). In addition, the z-score in experiment [17] is 0.779; in experiment [20], 0.486 (inactive).

For the molecule `NCCCCCNC(=O)[C@H]1C[C@H]2C(=O)N[C@@H](Cc3ccccc3)C(=O)N2[C@H]1c1cccc(OCCO)c1`, the composite z-score in experiment [1] is 0.862; in experiment [3], 0.144; in experiment [4], 0.0409; in [5], 0.438; in [6], 0.24; in experiment [7], 1.07. For the same molecule, the composite z-score in experiment [8] stood at 0.474; in experiment [9], 0.723; in experiment [10], 0.883; in experiment [11], 0.614; in experiment [12], 0.624; in [13], 0.163. Further, the composite z-score was 0.962 in experiment [14]; 1.07 in experiment [15]; 0.159 in [16]; 0.0778 in experiment [18]; 0.782 in experiment [19]. Moreover, the composite Z-score in experiment [2] is 1.11 (inactive). Moreover, the z-score in experiment [17] is 1.07; in experiment [20] it was -1.4 (inactive).

For the molecule `[N-]=[N+]=Nc1ccccc1[C@H]1OC(c2ccc(OCCCO)cc2)=N[C@@]1(Cc1ccccc1)C(=O)N1CCOCC1`, the composite z-score in experiment [1] is 1.05; in experiment [3] it was 0.223; in experiment [4] it was 0.132; in experiment [5], 0.523; in [6], 2.89; in experiment [7], 1.09. Besides, the composite z-score in experiment [8] stood at 1.29; in experiment [9] it was 0.311; in [10], 1.14; in [11], 2.22; in [12] it was 1.21; in [13], 0.68. The composite z-score in [14] is 0.974; in [15], 1.38; in experiment [16] it was 1.66; in experiment [18] it was 0.511; in [19], 1.09. Also, in [2], the composite Z-score was 1.39 (inactive). Further, the z-score is -0.254 in [17] and -5.58 (inactive) in [20].
